Several values for one entry are separate records, joined by “and”; a condition that tells them apart may be missing. Identical values can stand only once. Screen size: about 5,500 compounds; about 2,000 (36%) were called active. Roughly 18% stayed inconclusive and do not appear here. Rule as the data show it: active = normalized growth mostly below about 0.91 (no sharp cut-off); inconclusive = no clear call, values can overlap the other calls; inactive = mostly above about 0.92. This is one part of the list.
Test: chemical genetic growth profiling, strain panel (AID 1159580);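 also: tested at 20 µM; growth read once vehicle control cultures reached saturation at 30 °C; 1 = growth at the plate median or of vehicle wells; lower values mean less growth of the strain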
Settings: S. cerevisiae deletion strains, growth OD

Measured: normalized growth

CN[C@@H]1C(OC2[C@H](O[C@H]3[C@H](O)[C@@H](O)[C@H](N=C(N)N)[C@@H](O)[C@@H]3N=C(N)N)OC(C)[C@]2(O)CO)OC(CO)C(O)C1O (some centres not stated)
inactive: locus YAL021C, strain ccr4, stronger effect = lower value 1.02 | locus YAL026C, strain drs2, stronger effect = lower value 1.02 | locus YAL030W, strain snc1, stronger effect = lower value 0.997 | locus YBL061C, strain skt5, stronger effect = lower value 0.996 | locus YBR009C, strain hhf1, stronger effect = lower value 1.01 | locus YBR021W, strain FUR4, stronger effect = lower value 0.988 | locus YBR023C, strain chs3, stronger effect = lower value 1.01 | locus YBR171W, strain sec66, stronger effect = lower value 0.996 | locus YBR229C, strain ROT2, stronger effect = lower value 0.993 | locus YBR231C, strain swc5, stronger effect = lower value 1.01 | locus YBR279W, strain paf1, stronger effect = lower value 1.01 | locus YCL011C, strain gbp2, stronger effect = lower value 1.05 | locus YCL016C, strain dcc1, stronger effect = lower value 1.02 | locus YCL029C, strain bik1, stronger effect = lower value 0.978 | locus YCL069W, strain vba3, stronger effect = lower value 1.03 | locus YCR088W, strain abp1, stronger effect = lower value 0.994 | locus YDL005C, strain med2, stronger effect = lower value 0.998 | locus YDL035C, strain GPR1, stronger effect = lower value 1.03 | locus YDL040C, strain nat1, stronger effect = lower value 0.999 | locus YDL074C, strain BRE1, stronger effect = lower value 0.989 | locus YDL101C, strain DUN1, stronger effect = lower value 0.979 | locus YDL185W, strain tfp1, stronger effect = lower value 0.984 | locus YDL192W, strain arf1, stronger effect = lower value 0.989 | locus YDR001C, strain nth1, stronger effect = lower value 1.02 | locus YDR069C, strain doa4, stronger effect = lower value 1 | locus YDR101C, strain arx1, stronger effect = lower value 0.992 | locus YDR137W, strain rgp1, stronger effect = lower value 0.998 | locus YDR159W, strain sac3, stronger effect = lower value 0.982 | locus YDR162C, strain NBP2, stronger effect = lower value 1.01 | locus YDR195W, strain ref2 0.942 | locus YDR297W, strain sur2, stronger effect = lower value 1 | locus YDR318W, strain mcm21, stronger effect = lower value 0.98 | locus YDR334W, strain swr1, stronger effect = lower value 1.02 | locus YDR335W, strain msn5, stronger effect = lower value 1.01 | locus YDR388W, stronger effect = lower value 0.975 | locus YDR392W, strain spt3, stronger effect = lower value 1.02 | locus YDR502C, strain sam2, stronger effect = lower value 0.985 | locus YEL003W, strain gim4, stronger effect = lower value 1 | locus YEL037C, strain rad23, stronger effect = lower value 1.01 | locus YEL061C, strain CIN8 (second series), stronger effect = lower value 1.01 | locus YEL061C, strain CIN8, stronger effect = lower value 0.995 | locus YER015W, strain faa2, stronger effect = lower value 1.01 | locus YER016W, strain bim1, stronger effect = lower value 1 | locus YER110C, stronger effect = lower value 0.97 | locus YER111C, strain swi4, stronger effect = lower value 1.01 | locus YER155C, strain BEM2 (second series), stronger effect = lower value 0.994 | locus YER155C, strain BEM2, stronger effect = lower value 0.987 | locus YER167W, strain BCK2, stronger effect = lower value 0.99 | locus YFR010W, strain ubp6, stronger effect = lower value 0.993 | locus YGL078C, strain dbp3, stronger effect = lower value 0.97 | locus YGL086W, strain mad1, stronger effect = lower value 1 | locus YGL167C, strain pmr1, stronger effect = lower value 0.996 | locus YGL173C, strain kem1, stronger effect = lower value 1.02 | locus YGL227W, strain vid30, stronger effect = lower value 0.993 | locus YGL240W, strain doc1, stronger effect = lower value 1.01 | locus YGL248W, strain PDE1, stronger effect = lower value 0.975 | locus YGL253W, strain hxk2, stronger effect = lower value 1.02 | locus YGR135W, strain pre9, stronger effect = lower value 0.956 | locus YGR229C, strain SMI1, stronger effect = lower value 1.02 | locus YGR252W, strain gcn5, stronger effect = lower value 0.943 | locus YHR013C, strain ard1, stronger effect = lower value 1.03 | locus YHR027C, strain rpn1, stronger effect = lower value 1.01 | locus YHR030C, strain SLT2, stronger effect = lower value 0.993 and 1.03 | locus YHR079C, strain IRE1 (second series), stronger effect = lower value 0.98 | locus YHR079C, strain IRE1, stronger effect = lower value 1.03 | locus YHR094C, strain hxt1, stronger effect = lower value 0.972 | locus YHR129C, strain ARP1, stronger effect = lower value 0.998 | locus YHR142W, strain chs7, stronger effect = lower value 1.02 | locus YHR200W, strain rpn10, stronger effect = lower value 0.981 | locus YIL066C, strain RNR3, stronger effect = lower value 0.992 | locus YIL073C, strain SPO22, stronger effect = lower value 0.958 | locus YIL125W, strain kgd1, stronger effect = lower value 0.981 | locus YIR030C, strain dcg1, stronger effect = lower value 0.975 | locus YJL092W, strain hpr5, stronger effect = lower value 0.999 | locus YJL095W, strain BCK1 (second series), stronger effect = lower value 1 | locus YJL095W, strain BCK1, stronger effect = lower value 0.975 and 1.05 | locus YJL115W, strain asf1, stronger effect = lower value 1 | locus YJL129C, strain trk1, stronger effect = lower value 0.981 | locus YJL134W, strain LCB3, stronger effect = lower value 0.99 | locus YJL154C, strain vps35, stronger effect = lower value 1.01 | locus YJL164C, strain tpk1, stronger effect = lower value 1.02 | locus YJL166W, strain qcr8, stronger effect = lower value 1.02 | locus YJL168C, strain set2, stronger effect = lower value 0.973 | locus YJL187C, strain SWE1 (second series), stronger effect = lower value 0.981 | locus YJR043C, strain POL32, stronger effect = lower value 1.04 | locus YJR066W, strain TOR1, stronger effect = lower value 0.975 | locus YJR075W, strain HOC1, stronger effect = lower value 0.985
